In PubChem BioAssay (NCATS):
Inconclusive results are not listed. A call without a number means that no potency is given here. Active and inactive are the calls of the source. The call rests on the fitted dose curve; in most records, active means well fitted cell-killing curve with a large enough effect; inconclusive means small, poorly fitted or top-dose-only effect, or effect the other way; inactive means no such curve, though single readings can be large or run the other way.

Test: Quantitative High-Throughput drug screen in 47 multiple myeloma cell lines against the NCATS MIPE library collection: EJM_DSMZ cell viability assay (AID 1918926; further: nearly all actives have a fitted effect of over 30% in size)
Conditions: EJM myeloma cell viability, CellTiter-Glo ATP, 48 h; series mostly up to 45.8 µM
In short: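 qHTS of the MIPE 4.0 collection: 500 myeloma cells/well, 48 h drug exposure at 37C in 5% CO2, then CellTiter-Glo for 5 min at room temperature before luminescence reading.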
Potency means the concentration at half of the fitted maximal effect.

Row | SMILES | Potency
1 | COC(=O)Nc1ccc(-c2nc(N3CCOCC3)c3cnn(C4CCN(C(=O)OC)CC4)c3n2)cc1 | 6.62 µM (active)
2 | O=C(NCCCCN1CCOCC1)c1cc2ccccc2o1 | inactive
3 | CCCCCCCCCCCCCCCC(=O)O[C@H]1[C@@H](O)[C@@H](O)[C@@H]([C@H](NC(=O)[C@@H]2C[C@@H](CCC)CN2C)[C@H](C)Cl)O[C@@H]1SC | inactive
4 | CCC[C@H](N[C@@H](C)C(=O)N1[C@@H]2CCCC[C@H]2C[C@H]1C(=O)O)C(=O)OCC | inactive
5 | C#CCN(C)CC1=Cc2ccccc2Oc2ccccc21 | inactive
6 | COc1ccc(C=CC(=O)Nc2ccccc2C(=O)O)cc1OC | inactive
7 | CCCCC(C)(C)[C@H](O)C=C[C@H]1[C@H](O)CC(=O)[C@H]1CC=CCCCC(=O)O | 5.9 µM (active)
8 | CC(=O)OCC(=O)[C@@]1(O)CC[C@H]2[C@@H]3CCC4=CC(=O)C=C[C@]4(C)[C@@H]3[C@@H](O)C[C@@]21C | inactive
9 | Nc1ccn([C@@H]2O[C@H](CO)[C@@H](O)[C@H]2O)c(=O)n1 | inactive
10 | CSc1cccc(Nc2ncc3cc(-c4c(Cl)cccc4Cl)c(=O)n(C)c3n2)c1 | 6.62 µM (active)
11 | Cc1ccc(C2=Nc3ccc(Cl)cc3OC2)cc1 | inactive
12 | CN1C(=O)C[C@H](C(=O)N[C@@H](Cc2cnc[nH]2)C(=O)N2CCC[C@@H]2C(N)=O)NC1=O | inactive
13 | OC(c1cc(C(F)(F)F)nc2c(C(F)(F)F)cccc12)C1CCCCN1 (centres undefined) | 18.7 µM (active)
14 | C[C@]12C=CC(=O)C=C1CC[C@@H]1[C@@H]2[C@@H](O)C[C@@]2(C)[C@@H]1CC[C@]2(O)C(=O)CO | inactive
